The nature of assay [1]: ATG_GLI_CIS: Attagene CIS-FACTORIAL HepG2 Assay for human Zinc Finger Protein GLI1 (AID 2282945). As to conditions: HepG2, Attagene cis-factorial reporter mRNA, GLI element; actives raise or lower the signal. An outline of the steps: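 Bidirectional curve fits relative to DMSO, using reporter mRNA levels from RT-PCR plus capillary electrophoresis. Cells were HepG2 transiently carrying cis-regulated reporter constructs, harvested 24 h after dosing.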

Assay [2] has as its target Bile acid receptor (Homo sapiens) (UniProt Q96RI1). The experiment in a line: ATG_IR1_CIS: Attagene CIS-FACTORIAL HepG2 Assay for human Nuclear Receptor Subfamily 1 Group H Member 4 (NR1H4), IR1 submotif (AID 2282946). The following applies: IR1 reporter transcription, actives raise or lower the signal. The method, boiled down:
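HepG2 cells transiently transfected with multiplexed cis-element reporter units read endogenous transcription factor activity. After 24 h compound exposure, reporter mRNA was quantified by RT-PCR, fluorescent labelling, HpaI digestion and capillary electrophoresis; bidirectional fitting versus DMSO baseline.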

Assay [3] can be described thus: ATG_GRE_CIS: Attagene CIS-FACTORIAL HepG2 Assay for human Glucocorticoid Response Elements (GRE) (AID 2282947). The following applies: HepG2 GRE cis-reporter, Attagene multiplex mRNA; actives raise or lower the signal. An outline of the steps: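 Multiplexed cis-reporter mRNA induction, HepG2, 24 h post-dose. RT-PCR, FAM-labelled, HpaI-digested amplicons by CE. Bidirectional fit vs DMSO.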

The nature of assay [4]: ATG_ISRE_CIS: Attagene CIS-FACTORIAL HepG2 Assay for human Interferon Regulatory Factor 1 (IRF1) binding to an Interferon-Stimulated Response Element (ISRE) (AID 2282948). The following applies: HepG2 ISRE cis-reporter (Attagene), mRNA transcription readout; actives raise or lower the signal. The method, boiled down: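 Signal reflects induction or loss of ISRE-linked reporter mRNA in transiently transfected HepG2 cells after a 24 h treatment, detected by fluorescent RT-PCR fragments on capillary electrophoresis and normalised to DMSO.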

Assay [5] can be described thus: ATG_M_32_CIS: Attagene CIS-FACTORIAL HepG2 Assay for M32 Transcription Factor (Internal Marker) (AID 2282949).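 Note: background control marker of the multiplexed CIS panel rather than a real target.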 The following applies: HepG2 Attagene cis-factorial M32 reporter, mRNA; actives raise or lower the signal. The method, boiled down:
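Transient MRTU transfection of HepG2; 24 h compound treatment; TriZol RNA, oligo(dT) RT, reporter PCR, 6-FAM primer extension, HpaI cut, CE. Gain/loss of signal vs DMSO.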

Assay [6] can be described thus: ATG_M_06_CIS: Attagene CIS-FACTORIAL HepG2 Assay for M06 Transcription Factor (Internal Marker) (AID 2282950). As to conditions: HepG2 Attagene CIS-FACTORIAL M06 internal marker reporter; actives raise or lower the signal. An outline of the steps:
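Cells (HepG2, transiently carrying cis-driven reporter units) receive chemical for 24 h before RNA isolation. Reporter cDNA is PCR-amplified, FAM-labelled by primer extension, HpaI-digested and sized on a capillary analyser.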

Assay [7] deals with Hypoxia-inducible factor 1-alpha (Homo sapiens) (UniProt Q16665). Description: ATG_HIF1a_CIS: Attagene CIS-FACTORIAL HepG2 Assay for human Hypoxia Inducible Factor 1 (HIF1A) (AID 2282951). As to conditions: HepG2 Attagene cis-factorial HIF1a reporter transcription; actives raise or lower the signal. An outline of the steps: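 HepG2 cells transiently transfected with multiplexed cis-promoter reporter units; reporter mRNA read 24 h after dosing by RT-PCR, 6-FAM primer-extension labelling, HpaI digestion and capillary electrophoresis. Bidirectional fit versus DMSO baseline.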
Hypoxia-inducible factor 1-alpha (Homo sapiens), sequence (Q16665 whole entry, looked up): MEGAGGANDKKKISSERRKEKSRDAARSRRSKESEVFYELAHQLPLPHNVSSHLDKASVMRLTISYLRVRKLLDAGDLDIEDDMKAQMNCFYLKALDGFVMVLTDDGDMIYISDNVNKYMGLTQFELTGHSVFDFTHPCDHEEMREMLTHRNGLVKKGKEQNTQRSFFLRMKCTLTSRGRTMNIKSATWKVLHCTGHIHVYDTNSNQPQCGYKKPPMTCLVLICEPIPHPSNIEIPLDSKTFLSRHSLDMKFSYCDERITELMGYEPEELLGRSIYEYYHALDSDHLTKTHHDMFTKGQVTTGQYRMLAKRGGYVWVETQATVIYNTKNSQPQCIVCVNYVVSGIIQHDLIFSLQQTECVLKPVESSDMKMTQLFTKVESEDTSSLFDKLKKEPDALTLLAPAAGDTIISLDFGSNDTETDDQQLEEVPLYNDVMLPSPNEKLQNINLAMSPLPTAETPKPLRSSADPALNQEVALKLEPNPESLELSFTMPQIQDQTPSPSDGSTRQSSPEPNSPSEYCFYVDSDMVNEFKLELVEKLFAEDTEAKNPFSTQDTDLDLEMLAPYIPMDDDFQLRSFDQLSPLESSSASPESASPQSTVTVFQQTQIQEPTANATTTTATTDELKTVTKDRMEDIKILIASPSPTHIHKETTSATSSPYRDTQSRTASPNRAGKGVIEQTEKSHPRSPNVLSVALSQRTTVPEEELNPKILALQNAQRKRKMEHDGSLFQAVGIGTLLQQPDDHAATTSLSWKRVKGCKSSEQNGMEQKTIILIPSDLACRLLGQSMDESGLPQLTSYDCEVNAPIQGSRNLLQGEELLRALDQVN

Assay [8] has as its target Heat shock factor protein 1 (Homo sapiens) (UniProt Q00613). Description: ATG_HSE_CIS: Attagene CIS-FACTORIAL HepG2 Assay for human Heat Shock Transcription Factor 1 (HSE) (AID 2282953). As to conditions: HepG2 HSE cis-reporter, Attagene RNA transcription; actives raise or lower the signal. An outline of the steps: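 Liver-derived HepG2 cells carry transiently introduced multiple reporter units governed by cis promoters. Reporter RNA measured 24 h post-dose through reverse transcription, PCR amplification, fluorescent labelling and capillary electrophoresis, normalised to DMSO.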

A short description of assay [9]: ATG_MRE_CIS: Attagene CIS-FACTORIAL HepG2 Assay for human Metal Responsive Element (MRE) (AID 2282954). The following applies: HepG2 MRE cis-reporter transcription, Attagene multiplex; actives raise or lower the signal. The method, boiled down: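 Multiplexed cis-reporter assay in human HepG2 liver cells, 24 h incubation with test chemical. Reporter transcripts measured by RT-PCR and capillary electrophoresis; values from bidirectional curve fitting versus DMSO.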

In assay [10] the target is Paired box protein Pax-6 (Homo sapiens) (UniProt P26367). Description: ATG_Pax6_CIS: Attagene CIS-FACTORIAL HepG2 Assay for human Paired Box 6 (PAX6) (AID 2282956). As to conditions: HepG2 CIS-FACTORIAL PAX6 reporter transcription, RNA readout; actives raise or lower the signal. An outline of the steps:
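Values derive from bidirectional curve fitting of reporter mRNA signal relative to DMSO. HepG2 cells bearing transfected cis-regulated MRTUs were exposed for 24 h; transcripts were read by RT-PCR and capillary electrophoresis.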

Assay [11] in a line: ATG_PXRE_CIS: Attagene CIS-FACTORIAL HepG2 Assay for human Pregnane X Receptor Element (PXRE) (AID 2282957). The following applies: HepG2 Attagene CIS-FACTORIAL PXRE reporter, mRNA; actives raise or lower the signal. The method, boiled down: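 Read-out: fluorescence of reporter-specific RT-PCR products resolved by capillary electrophoresis, fitted bidirectionally relative to DMSO. Human HepG2 liver cells carried transfected cis-promoter reporter units and were exposed to chemicals for 24 h.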

Assay [12] in a line: ATG_PPRE_CIS: Attagene CIS-FACTORIAL HepG2 Assay for human Peroxisome Proliferator-activated Response Element (PPRE) (AID 2282958). The following applies: HepG2 PPRE cis-element reporter, Attagene transcription factor profiling; actives raise or lower the signal. The method, boiled down: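 HepG2 cells transiently transfected with multiplexed cis-element reporter units measure endogenous transcription factor activity. After 24 h compound exposure, reporter mRNA is quantified by RT-PCR, 6-FAM labeling, HpaI digestion and capillary electrophoresis; bidirectional fits are made against DMSO baseline.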

Assay [13] can be described thus: ATG_RORE_CIS: Attagene CIS-FACTORIAL HepG2 Assay for human RAR-related Orphan Receptor Element (RORE) (AID 2282959). As to conditions: HepG2 Attagene cis-factorial RORE reporter, mRNA; actives raise or lower the signal. The method, boiled down: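 HepG2 cells transiently transfected with multiple cis-element reporter transcription units, exposed to chemical for 24 h. Reporter mRNA quantified by RT-PCR, 6-FAM primer-extension labeling, HpaI digestion and capillary electrophoresis; bidirectional fit versus DMSO baseline.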

Assay [14] can be described thus: ATG_Sox_CIS: Attagene CIS-FACTORIAL HepG2 Assay for human SRY-box transcription factor (SOX) (AID 2282960). The following applies: HepG2 Attagene cis-factorial SOX reporter, mRNA; actives raise or lower the signal. An outline of the steps: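 HepG2 cells transiently transfected with cis-element-driven multiple reporter transcription units, dosed 24 h; reporter mRNA measured by RT-PCR, FAM labelling, HpaI digestion and capillary electrophoresis. Bidirectional fit versus DMSO baseline.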

Assay [15] deals with Transcription factor Sp1 (Homo sapiens) (UniProt P08047). The experiment in a line: ATG_Sp1_CIS: Attagene CIS-FACTORIAL HepG2 Assay for human Specificity Protein 1 (Sp1) (AID 2282961). The following applies: HepG2 Sp1 cis-reporter transcription, actives raise or lower the signal. The method, boiled down: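 HepG2 cells transiently transfected with multiple reporter transcription units driven by cis-regulatory elements; Sp1-responsive reporter mRNA measured 24 h after dosing by RT-PCR and capillary electrophoresis fluorescence, fitted bidirectionally against DMSO baseline.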
Transcription factor Sp1 (Homo sapiens), sequence (P08047 whole entry, looked up): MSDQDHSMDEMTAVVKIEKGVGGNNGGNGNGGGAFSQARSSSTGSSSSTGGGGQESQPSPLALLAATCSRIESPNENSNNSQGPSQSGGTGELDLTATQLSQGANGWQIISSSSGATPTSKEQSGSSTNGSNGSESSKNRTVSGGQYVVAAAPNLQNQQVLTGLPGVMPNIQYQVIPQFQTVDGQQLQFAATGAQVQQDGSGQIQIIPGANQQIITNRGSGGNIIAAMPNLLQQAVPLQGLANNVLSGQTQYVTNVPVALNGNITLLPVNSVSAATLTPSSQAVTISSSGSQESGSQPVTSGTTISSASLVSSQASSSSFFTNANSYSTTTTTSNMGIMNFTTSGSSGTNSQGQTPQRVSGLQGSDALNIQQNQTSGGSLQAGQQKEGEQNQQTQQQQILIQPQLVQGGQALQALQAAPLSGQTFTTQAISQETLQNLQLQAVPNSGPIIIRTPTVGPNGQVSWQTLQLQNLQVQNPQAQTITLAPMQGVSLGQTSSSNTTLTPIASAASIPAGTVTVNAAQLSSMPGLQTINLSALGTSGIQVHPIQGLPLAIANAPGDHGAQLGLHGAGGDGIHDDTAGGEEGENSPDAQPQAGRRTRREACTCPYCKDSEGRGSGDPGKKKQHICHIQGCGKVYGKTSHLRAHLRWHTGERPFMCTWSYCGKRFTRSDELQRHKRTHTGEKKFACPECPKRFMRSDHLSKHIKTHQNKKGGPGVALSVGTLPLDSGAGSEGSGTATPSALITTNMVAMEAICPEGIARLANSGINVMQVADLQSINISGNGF

Assay [16] is described as follows: ATG_SREBP_CIS: Attagene CIS-FACTORIAL HepG2 Assay for human Sterol Regulatory Element Binding (SREBP) (AID 2282962). As to conditions: HepG2 Attagene cis-factorial SREBP reporter, mRNA; actives raise or lower the signal. The method, boiled down:
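Values derive from bidirectional curve fitting with DMSO as baseline. The underlying measurement is reporter mRNA from cis-element-regulated units in transiently transfected HepG2, quantified by RT-PCR and capillary electrophoresis after 24 h exposure.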

The target in assay [17] is Signal transducer and activator of transcription 3 (Homo sapiens) (UniProt P40763). Description: ATG_STAT3_CIS: Attagene CIS-FACTORIAL HepG2 Assay for human Signal Transducer and Activator of Transcription 3 (STAT3) (AID 2282963). The following applies: HepG2, Attagene cis-factorial STAT3 reporter transcription; actives raise or lower the signal. An outline of the steps:
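Cis-factorial format: endogenous transcription factors in HepG2 drive transfected reporter units. After 24 h treatment, reporter RNA was reverse-transcribed, amplified, FAM-labelled and HpaI-digested before CE analysis; activity scored in both directions against DMSO.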

Assay [18] can be described thus: ATG_TA_CIS: Attagene CIS-FACTORIAL HepG2 Assay for human TA Basal Promoter (AID 2282964). The following applies: HepG2 Attagene CIS-factorial TA basal promoter reporter; actives raise or lower the signal. An outline of the steps:
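Background internal-marker endpoint from a 52-component HepG2 cis-reporter panel. Cells treated 24 h; reporter transcripts quantified via RT-PCR and CE fluorescence against DMSO baseline.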

The target of assay [19] is Hepatocyte nuclear factor 6 (Homo sapiens) (UniProt Q9UBC0). Description: ATG_HNF6_CIS: Attagene CIS-FACTORIAL HepG2 Assay for human Hepatocyte Nuclear Factor 6 (HNF6) (AID 2282952). As to conditions: HepG2 Attagene cis-factorial HNF6 reporter transcription; actives raise or lower the signal. The method, boiled down:
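Readout: fluorescent reporter-transcript fragments resolved by capillary electrophoresis after RT-PCR, reflecting endogenous factor activity in transfected HepG2. Exposure 24 h. Gain or loss of signal fitted bidirectionally against DMSO.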

Assay [20] can be described thus: ATG_PBREM_CIS: Attagene CIS-FACTORIAL HepG2 Assay for human Phenobarbital-responsive Enhancer Module (PBREM) (AID 2282955). As to conditions: HepG2 PBREM cis-reporter, Attagene multiplexed transcription; actives raise or lower the signal. An outline of the steps: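 HepG2 cells transiently transfected with multiple cis-regulated reporter transcription units; endogenous factor activity at the PBREM element measured as reporter mRNA 24 h after dosing, via RT-PCR and capillary electrophoresis of fluorescent fragments; bidirectional fitting versus DMSO.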

The source made the active and inactive calls. Rule for the calls: active = hit-call score of the fitted dose curve at least 0.9, where 1 is the maximum; inactive = score below 0.9.

Experimental findings from PubChem BioAssay (EPA / NIEHS) are described below.

As a reminder, the AC50 is the concentration giving half of the maximal activity seen.

Paired box protein Pax-6 (Homo sapiens), sequence (P26367 whole entry, looked up): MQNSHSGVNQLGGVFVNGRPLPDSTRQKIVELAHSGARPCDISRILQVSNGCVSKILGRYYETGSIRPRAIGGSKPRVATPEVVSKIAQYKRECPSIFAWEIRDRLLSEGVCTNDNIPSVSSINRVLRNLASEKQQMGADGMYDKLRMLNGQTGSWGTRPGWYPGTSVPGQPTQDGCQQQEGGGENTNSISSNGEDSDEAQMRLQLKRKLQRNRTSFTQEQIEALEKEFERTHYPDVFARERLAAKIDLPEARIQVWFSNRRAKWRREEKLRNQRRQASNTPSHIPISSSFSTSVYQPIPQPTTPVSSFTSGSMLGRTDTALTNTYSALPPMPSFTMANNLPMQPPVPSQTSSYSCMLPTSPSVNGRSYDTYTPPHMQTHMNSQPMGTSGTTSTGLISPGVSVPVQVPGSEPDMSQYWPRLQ
Heat shock factor protein 1 (Homo sapiens), sequence (Q00613 whole entry, looked up): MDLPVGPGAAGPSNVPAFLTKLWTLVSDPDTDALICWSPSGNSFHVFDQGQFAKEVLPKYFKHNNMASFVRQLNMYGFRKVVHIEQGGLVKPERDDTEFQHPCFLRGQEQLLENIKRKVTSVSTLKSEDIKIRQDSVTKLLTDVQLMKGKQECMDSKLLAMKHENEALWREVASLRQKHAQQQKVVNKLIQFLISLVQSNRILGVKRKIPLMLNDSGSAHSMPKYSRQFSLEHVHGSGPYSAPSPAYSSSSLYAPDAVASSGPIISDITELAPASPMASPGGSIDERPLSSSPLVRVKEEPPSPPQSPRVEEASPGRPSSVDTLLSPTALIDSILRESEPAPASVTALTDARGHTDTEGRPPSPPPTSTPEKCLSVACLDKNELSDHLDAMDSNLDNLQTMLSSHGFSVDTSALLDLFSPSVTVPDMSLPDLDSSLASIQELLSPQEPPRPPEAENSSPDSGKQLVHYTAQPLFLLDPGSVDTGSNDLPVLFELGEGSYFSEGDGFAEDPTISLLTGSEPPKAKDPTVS
Hepatocyte nuclear factor 6 (Homo sapiens), sequence (Q9UBC0 whole entry, looked up, the tested form may be a part): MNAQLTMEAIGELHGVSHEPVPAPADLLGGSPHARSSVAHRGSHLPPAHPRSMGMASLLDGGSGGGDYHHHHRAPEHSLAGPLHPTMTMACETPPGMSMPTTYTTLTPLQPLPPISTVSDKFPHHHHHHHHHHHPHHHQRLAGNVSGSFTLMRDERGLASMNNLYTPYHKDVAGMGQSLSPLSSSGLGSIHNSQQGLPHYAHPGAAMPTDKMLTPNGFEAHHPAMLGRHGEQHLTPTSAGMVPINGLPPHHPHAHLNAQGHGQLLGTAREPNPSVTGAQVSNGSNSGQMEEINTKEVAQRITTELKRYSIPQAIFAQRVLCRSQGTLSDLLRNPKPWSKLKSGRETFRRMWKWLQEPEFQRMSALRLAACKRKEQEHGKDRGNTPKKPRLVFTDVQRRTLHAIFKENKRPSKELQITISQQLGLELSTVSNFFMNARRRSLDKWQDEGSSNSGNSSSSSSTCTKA
Signal transducer and activator of transcription 3 (Homo sapiens), sequence (P40763 whole entry, looked up): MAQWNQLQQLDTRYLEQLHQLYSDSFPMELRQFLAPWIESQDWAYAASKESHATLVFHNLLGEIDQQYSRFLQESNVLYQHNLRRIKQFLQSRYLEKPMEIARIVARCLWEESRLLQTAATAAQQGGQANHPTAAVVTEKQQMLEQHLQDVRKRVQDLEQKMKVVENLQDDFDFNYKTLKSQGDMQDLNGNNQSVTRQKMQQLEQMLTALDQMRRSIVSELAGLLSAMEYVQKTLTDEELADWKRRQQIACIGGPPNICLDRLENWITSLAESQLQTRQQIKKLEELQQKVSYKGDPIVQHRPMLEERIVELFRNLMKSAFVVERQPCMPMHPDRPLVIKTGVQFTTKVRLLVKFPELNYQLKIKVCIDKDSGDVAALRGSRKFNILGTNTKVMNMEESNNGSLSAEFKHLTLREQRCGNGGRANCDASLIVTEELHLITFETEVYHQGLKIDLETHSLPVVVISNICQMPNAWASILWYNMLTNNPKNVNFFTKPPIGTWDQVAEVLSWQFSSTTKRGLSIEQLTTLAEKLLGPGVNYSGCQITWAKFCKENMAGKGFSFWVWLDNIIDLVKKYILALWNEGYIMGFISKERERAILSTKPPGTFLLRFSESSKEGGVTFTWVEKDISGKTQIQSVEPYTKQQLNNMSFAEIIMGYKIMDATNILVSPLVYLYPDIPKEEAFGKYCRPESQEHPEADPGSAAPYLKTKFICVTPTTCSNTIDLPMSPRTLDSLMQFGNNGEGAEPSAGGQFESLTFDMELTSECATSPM
Bile acid receptor (Homo sapiens), sequence (Q96RI1 whole entry, looked up): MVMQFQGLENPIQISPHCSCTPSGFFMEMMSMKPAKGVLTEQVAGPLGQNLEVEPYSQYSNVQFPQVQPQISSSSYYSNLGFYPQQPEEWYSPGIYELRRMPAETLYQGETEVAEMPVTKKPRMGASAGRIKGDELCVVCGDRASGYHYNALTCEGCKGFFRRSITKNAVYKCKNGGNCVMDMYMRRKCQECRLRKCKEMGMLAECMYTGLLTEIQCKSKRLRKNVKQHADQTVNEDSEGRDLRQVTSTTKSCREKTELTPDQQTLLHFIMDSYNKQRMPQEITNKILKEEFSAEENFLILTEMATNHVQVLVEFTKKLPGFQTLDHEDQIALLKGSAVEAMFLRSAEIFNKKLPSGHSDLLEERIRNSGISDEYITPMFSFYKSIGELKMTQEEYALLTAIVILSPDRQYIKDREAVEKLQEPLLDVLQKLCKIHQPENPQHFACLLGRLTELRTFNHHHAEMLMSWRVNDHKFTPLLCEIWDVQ

Consider `O=C1CCC(=O)N1`, for which the compound was classed as inactive in assay [1], in assay [2], in [3], in [4], in [5] and in assay [6]. The outcome in assay [8], in assay [9], in assay [10], in [11], in assay [12] and in assay [13] was inactive. Besides, the compound was classed as inactive in [14], in assay [15], in assay [16], in assay [17] and in [18]. Further, in assay [7], the concentration at half-maximal activity (AC50) is 28.2 µM (active).

As for `CC1(C)CC(=O)CC(C)(C)N1`, the outcome in assay [1], in assay [3], in [4], in [5], in assay [6] and in assay [7] was inactive. The call in assay [19], in [8], in [9], in [10], in assay [12] and in assay [13] was inactive. Moreover, the compound was called inactive in [14], in assay [15], in [16] and in [18]. In addition, the half-maximal activity concentration (AC50) in [11] is 36.2 µM (active).

Take `CC(=O)CCc1ccc(O)cc1`: the compound was called inactive in assay [1], in assay [3], in assay [4], in [5], in assay [6] and in assay [7]. For the same compound, the call in assay [19], in [8], in [9], in assay [10], in [11] and in assay [12] was inactive. Moreover, the call in assay [13], in assay [14], in [15], in assay [17] and in [18] was inactive.

Take `c1ccc(OCCOc2ccccc2)cc1`: the outcome in [1], in [3], in assay [4], in [5], in assay [6] and in assay [19] was inactive. Further, the compound was classed as inactive in [8], in assay [9], in assay [20], in assay [10], in [11] and in assay [13]. Besides, the outcome in assay [14], in assay [15], in assay [16], in [17] and in [18] was inactive. For the same compound, the concentration at half-maximal activity (AC50) in assay [7] is 26.4 µM (active); in assay [12] it was 0.0167 µM (active).
